# Rows were chosen to be rich in hits. Some 1.1% of all compounds tested hit in one or more screens of this group.
# USP2a block = blocks human ubiquitin-specific protease USP2a | 330,000 tested, 0.01% active | Potency, µM (titrated, usually from 38.3 µM), for inactives: at the highest dose activity change, negative = inhibition, most hits filed as inhibitors | O75604 | AID 463254 | USP2 core, Ub-CHOP2 coupled fluorogenic reporter, 485/531;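 note: plate controls were DMSO wells for no effect and full inhibition by NEM control for full effect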
#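 USP2 core (10nM final) preincubated 30min RT with compound in 20mM Tris-HCl pH 8.0, 2mM CaCl2, 2mM beta-mercaptoethanol, 0.05% CHAPS; 25nM Ub-CHOP2 plus 25nM reporter substrate added, fluorescence (Ex485/Em531) read after 60min.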
# 12-LOX inh = inhibitors of human 12S-lipoxygenase ALOX12; P18054; Potency, µM (titrated, usually from 108 µM), for inactives: top-dose activity change, negative = inhibition, most hits filed as inhibitors; purified 12hLO, xylenol orange hydroperoxide absorbance; 580,000 tested, 1.1% active; note: % is set by controls: 0 for no effect and ±100 for the full control effect
#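 Purified human 12hLO at 150 nM in 25 mM Hepes, 0.01% Triton X-100, pH 7.0, preincubated 15 min at room temperature with compound. Reaction started with 40 uM arachidonic acid, 30 min at room temperature. Hydroperoxide measured by Fe-xylenol orange, 573/405 nm absorbance ratio.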
# Eya2 phos inh = blocks the phosphatase activity of human Eya2 | recombinant Eya2, OMFP fluorescence dephosphorylation (OMFP is methylfluorescein phosphate) | 330,000 tested, 0.006% active | Potency, µM (highest dose often 76.9 µM), without a hit: at the top dose activity, negative = inhibition, usual class: inhibitors; note: % is set by controls: 0 for no effect and ±100 for the full control effect
# Target sequence (O00167 whole entry, looked up): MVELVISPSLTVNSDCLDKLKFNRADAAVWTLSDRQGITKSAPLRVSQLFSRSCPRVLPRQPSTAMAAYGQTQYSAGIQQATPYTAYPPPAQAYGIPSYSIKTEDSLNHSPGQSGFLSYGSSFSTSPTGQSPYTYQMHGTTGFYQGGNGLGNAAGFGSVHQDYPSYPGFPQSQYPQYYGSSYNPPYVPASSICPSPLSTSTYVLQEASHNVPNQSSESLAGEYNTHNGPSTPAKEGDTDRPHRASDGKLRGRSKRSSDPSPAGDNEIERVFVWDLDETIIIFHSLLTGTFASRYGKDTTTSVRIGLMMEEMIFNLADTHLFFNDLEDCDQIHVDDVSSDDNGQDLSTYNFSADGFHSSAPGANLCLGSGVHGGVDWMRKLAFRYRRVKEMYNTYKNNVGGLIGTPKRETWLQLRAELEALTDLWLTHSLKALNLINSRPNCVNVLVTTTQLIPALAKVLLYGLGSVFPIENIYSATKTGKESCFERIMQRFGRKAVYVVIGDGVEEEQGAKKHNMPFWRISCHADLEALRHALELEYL
#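 Eya2 (0.2 uM) preincubated 10 min at ambient with compound, then OMFP substrate added at 50 uM; 10 min reaction in 50 mM HEPES pH 7.5, 50 mM NaCl, 5 uM MgCl2, 0.05% BSA, 1 mM DTT. Fluorescence read at Ex 485/Em 525 nm.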
# TSG101-PTAP inh = blocks PTAP/TSG101 interaction to inhibit HIV-1 budding; Q99816; Fluorescence polarization, FITC-PTAP peptide / Tsg101 binding; Potency, µM (doses to about 115 µM), without a hit: top-dose activity change, negative = inhibition, most hits filed as inhibitors; 340,000 tested, under 10 active; AID 493005; active = well fitted inhibition curve with a large enough effect in the main read-out, with a control signal flat, not every such curve was filed as active; inconclusive = small, poorly fitted or top-dose-only effect, or effect the other way, or a change in a side signal; inactive = no such curve, though single readings can be large or run the other way; note: % of control where 0% means no effect
#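 Tsg101 binding domain (10 uM final) was mixed with compound and a FITC-labeled PTAP peptide (50 nM final) in HEPES pH 7.5 buffer with NaCl, Tween 20, EDTA and TCEP; fluorescence polarization was read after 20 min at r.t.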
# Active calls of the source: *; ? = inconclusive; · = not tested or not shown; ! = not confirmed by another sample; [ ] = dose if it differs, or a comment. Unless noted, calls come from the whole dose curve; as a rule, active = well fitted curve in the direction sought with a large enough effect; inconclusive = small, poorly fitted or top-dose-only effect, or another doubt; inactive = no such curve, though single readings can be large; an effect the other way counts as inactive or inconclusive. Potency is the fitted concentration of half-maximal effect.
SMILES,USP2a block,12-LOX inh,Eya2 phos inh,TSG101-PTAP inh
S=C(Nc1ccc(Oc2ccc(NC(=S)NC3CCCCC3)cc2)cc1)NC1CCCCC1,-2%,11µM*,0%,-4%
O=C(c1ccncc1)N(c1ccc(N2CCOCC2)cc1)C(c1ccccc1)c1nc2ccccc2[nH]1 (stereo unspecified),·,11µM*,·,·
O=C(NC[C@H]1O[C@@H](CO)[C@@H](O)[C@H]1N1CCN(c2ccccn2)CC1)c1ccccc1,·,2%,·,·
CC(=O)Nc1ccc(Nc2nc(-c3ccc(NC(C)=O)cc3)cs2)cc1,·,12%,·,·
O=[N+]([O-])c1cccc(OCCCN2CCC(Cc3ccccc3)CC2)c1,·,0.5µM*,·,-2%
COC(=O)[C@@H]1Cc2ncn(Cc3ccc(Cl)cc3)c2CN1C(=O)c1ccc(C(F)(F)F)cc1,·,49%,·,·
Cc1ccc(NC(=S)N/N=C2\CC(C)(C)Oc3ccc(O)cc32)cc1,-5%,?,2%,1%
COc1ccc(Nc2cnc3ccc(-c4ccccc4)nn23)cc1OC,·,-21%[176 µM],·,·
Cc1ccc(N(CC(O)COCc2ccco2)S(=O)(=O)c2ccc(C)cc2)cc1 (stereo unspecified),0%,35µM*,-12%,-13%
CC(C)C[C@H]1COc2cc(NCCCN3CCOCC3)ccc2S(=O)(=O)N1,·,-65%,·,·
Cc1ccccc1Cc1sc(N)nc1C,·,14µM*,·,·
COc1ccc(-c2cc3c(=O)n(CCNC(=O)c4c(F)cccc4Cl)ccn3n2)cc1,·,17%,·,·
O=C(Cc1ccccc1)NC(=S)Nc1ccc(OC(F)F)cc1,-1%,35µM*,-8%,0%
CCC(C)c1ccc(O)c(NC(=S)NC(=O)c2cccs2)c1 (stereo unspecified),·,22µM*,·,·
Cc1ccc(/C=C2/NC(=O)N(Cc3ccc(Br)cc3)C2=O)o1,0%,45µM*,12%,3%
O=C(NC(=S)NCCC1=CCCCC1)c1ccc(Br)o1,0%,?,4%,-9%
O=C(/C=C/c1ccc(Cl)cc1Cl)c1ccccc1OC(F)F,·,0%,·,·
Cc1c(-c2ccccc2F)[nH]c2ccc(CNC(=O)CN3CC(=O)NC3=O)cc12,·,32%,·,·
Cc1ccc(-c2noc([C@@H]3C[C@@H](O)CN3Cc3ccccc3O)n2)cc1F,·,32µM*,·,·
S=C(NC1CCCCC1)NN(c1ccccc1)c1ccccc1,3%,40µM*,-7%,-2%
CC(=O)OC/C=C/c1ccccc1,·,5%[176 µM],·,·
FC(F)(F)c1ccccc1-c1cc(NCCN2CCOCC2)ncn1,·,-20%,·,·
COC(=O)c1sc(N)c(C#N)c1C,·,4.5µM*,·,·
O=C(O)c1ccc(N/N=C/C(Br)=C/c2ccccc2)cc1,-2%,40µM*,-5%,-2%
CCCOc1ccc(/C=C/C(=O)Nc2ccc([N+](=O)[O-])cc2)cc1,0%,0%,10%,-1%
SMILES,USP2a block,12-LOX inh,Eya2 phos inh,TSG101-PTAP inh
COc1cccc(CNC(=O)C2CCN(C(=O)c3ncn4c3COC(c3ccccc3)C4)CC2)c1 (stereo unspecified),·,33%,·,·
COc1cc(/C=C/c2nc3ccccc3s2)cc(OC)c1O,-10%,?,?,1%
C[C@H](NC[C@H](O)CP(=O)(O)Cc1ccccc1)c1ccc(Cl)c(Cl)c1,·,20µM*!,·,·
O=C(CC1CCCCC1)N1CCC2(CC1)NC(=O)N(c1cccc(F)c1)N2,·,2.8µM*,·,·
Fc1cccc(F)c1-c1nc2c(s1)CCc1onc(-c3ccc(Br)cc3)c1-2,·,14µM*,·,-2%
O=C(NC12CC3CC(CC(C3)C1)C2)c1cc(Br)c[nH]1,·,14%,·,·
O=C(CC12CC3CC(CC(C3)C1)C2)NC(=S)NCc1ccco1,3%,28µM*,-1%,-3%
Cc1ccc(C(=O)N2CCC3(CC2)NC(=O)N(c2ccccc2)N3)cc1,·,1.3µM*,·,·
CC(C)(C)C(=O)OCC1CCC[N+]2(C)CCCCC12 (stereo unspecified),·,28µM*,·,·
O=S(=O)(NC[C@H]1O[C@@H](CO)[C@@H](O)[C@H]1N1CCCC1)c1cccs1,·,16µM*,·,·
O=S1(=O)NC2c3ccccc3CC2O1 (stereo unspecified),0%,-21%,2%,-1%
O=C(Cn1nnc(-c2ccccc2)n1)N1CCCC1c1ccc2c(c1)OCCCO2 (stereo unspecified),·,-13%,·,·
CCc1ccc(-c2cc(C(=O)NCc3ccco3)c3ccccc3n2)cc1,·,14µM*,·,·
